These results are taken from PubChem BioAssay (NCATS).

Records with an inconclusive call do not appear. Calls of active or inactive are those of the source. Unless noted, calls come from the whole dose curve; as a rule, active = well fitted curve in the direction sought with a large enough effect; inconclusive = small, poorly fitted or top-dose-only effect, or another doubt; inactive = no such curve, though single readings can be large; an effect the other way counts as inactive or inconclusive.

The target in experiment [1] is Transient receptor potential cation channel subfamily V member 1 (Homo sapiens) (UniProt Q8NER1). In words: HTS Assay for Compounds that Act as Enhancers of the Vanilloid Receptor 1 (AID 488979). Note: 0% is about no effect. An outline of the steps: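 Calcium influx kinetics via Fluo-8 (480/520 nm) in TRPV1-expressing cells, 2000/well cultured overnight at 35.5C. Compound-alone read 3 min (agonist phase), followed by EC20 capsaicin challenge for 2 min (enhancer phase).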

The target in experiment [2] is Thyrotropin receptor (Homo sapiens) (UniProt P16473). In words: qHTS Assay for Antagonists of the Thyroid Stimulating Hormone Receptor (AID 488980). Note: series mostly up to about 58 µM; 0% is about no effect. An outline of the steps: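 TSHR-transfected HEK293 cells (2000/well) in HEPES-buffered HBSS with 70 uM RO 20-1724 were stimulated with 4 nM TSH (EC80, final) in the presence of compound. cAMP was measured by HTRF competition after lysis and 30 min at RT.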

Experiment [3] deals with D(1A) dopamine receptor (Homo sapiens) (UniProt P21728). In words: HTS Assay for Allosteric Agonists of the Human D1 Dopamine Receptor: Primary Screen for Agonists (AID 488981). Note: 0% is about no effect. A digest of the protocol:
(§1)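 Calcium flux in an inducible, force-coupled HEK293 Trex D1 line (overnight at 30 C): agonist mode is the 180 s kinetic read after compound; potentiator mode is the following 180 s read after dopamine at EC20.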

For experiment [4] the target is unchanged. Nature of the experiment: HTS Assay for Allosteric Agonists of the Human D1 Dopamine Receptor: Primary Screen for Potentiators (AID 488982). Note: 0% is about no effect. An outline of the steps: as §1
Experiment [5] has the same target. Nature of the experiment: HTS Assay for Allosteric Agonists of the Human D1 Dopamine Receptor: Primary Screen for Antagonists (AID 488983).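 Note: calcium flux response to an EC80 dopamine challenge measured with no-wash dye; % is set by controls: 0 for no effect and ±100 for the full control effect; nearly all actives have a fitted effect of over 65% in size.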 An outline of the steps: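 Calcium-flux read-out in inducible HEK293 T-REx cells expressing D1, dye-loaded 30–90 min at room temperature. Kinetic reads: 180 s after compound (agonist phase), then 180 s after an EC80 dopamine challenge.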

A short description of experiment [6]: Validation screen for small molecules that induce genotoxicity in human embryonic kidney (HEK293T) cells expressing luciferase-tagged ELG1 (AID 493106). Note: 0% is about no effect. A digest of the protocol: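 ELG1-luciferase reporter readout (ONE-Glo, 30 min, room temperature) after 16 hr compound treatment at 37 °C of HEK293T cells at 2,000 per well. Rising luminescence flags genotoxic stress.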

Experiment [7] has as its target Thyrotropin-releasing hormone receptor (Homo sapiens) (UniProt P34981). In words: qHTS for Small Molecule Agonists and Allosteric Enhancers of Human TRH Receptor: Validation Screen for Agonists (AID 493127;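 active = calcium activation more than 3 SD above the typical response in the agonist read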;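 note: intracellular calcium rise by fluo-8 fluorescence before TRH EC20 addition; 0% is about no effect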). Conditions: TRH receptor agonist cell assay; at 2 µM; stronger effect = higher value. An outline of the steps:
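Compound-evoked intracellular calcium release in fluo-8-loaded TRHR cells, read kinetically on FDSS (Ex 480/Em 530, 1 s/cycle) after 23 nL pintool transfer. Agonist phase preceded 10 nM TRH EC20 addition.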

A short description of experiment [8]: qHTS for Inhibitors of Cell Surface uPA Generation: Validation Assay (AID 493164).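 Note: RAW 264.7 macrophage cells exposed to compound for 18 h; 0% is about no effect.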 An outline of the steps:
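ATP-Lite luminescence read-out: ATP remains high when uPA activity-dependent LF translocation into the cytoplasm is blocked. RAW 264.7 cells, 18 h compound exposure at 37 C; 7-point titration, 2.45 nM to 38.3 uM final.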

The target of experiment [9] is Galactokinase (Homo sapiens) (UniProt P51570). In words: qHTS Validation Assay for Inhibitors of Human Galactokinase (GALK) (AID 493189). Note: 0% is about no effect. A digest of the protocol: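 GALK (5 nM) with 35 uM ATP and 100 uM galactose in HEPES pH 8.0 with MgCl2, NaCl, DTT and BSA. Reaction ran 1 h at room temperature. Residual ATP read by Kinase-Glo Plus luminescence.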
Experiment [10] can be described thus: Validation screen for small molecules that induce DNA re-replication in SW480 colon adenocarcinoma cells (AID 504364). Note: 0% is about no effect. An outline of the steps:
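Image-based DNA content read-out: Hoechst stain 40 min, total nuclear fluorescence intensity (ex 405 nm, em 500-530 nm) after 48 h compound exposure of 250 SW480 cells/well at 37 C, 5% CO2, versus DMSO vehicle.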

In experiment [11] the target is Peptidyl-prolyl cis-trans isomerase NIMA-interacting 1 (Homo sapiens) (UniProt Q13526). Nature of the experiment: qHTS Validation Assay to Find Inhibitors of Pin1 (AID 504536; active = well fitted inhibition curve with a large enough effect in the polarisation, with a control signal flat, not every such curve was filed as active; the % refers to the polarisation;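 note: 0% = full Pin1 enzyme wells and -100% = no-enzyme wells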). An outline of the steps: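 Fluorescence polarization competition: compounds (titration) displace HiFluor-488-labeled Pin1-1b peptide from Pin1 (0.3 uM final) in pH 7.5 HEPES buffer with DTT, 10 min at room temperature; %Activity normalized to no-enzyme wells, curves fitted.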

Experiment [12] deals with Phosphoglycerate kinase, glycosomal (Trypanosoma brucei brucei) (UniProt P07378). In words: qHTS Validation Assay to Find Inhibitors of Phosphoglycerate Kinase (AID 504547).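 Note: control wells lack PGK and mark full inhibition.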 An outline of the steps: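 Luminescence end-point (Kinase-Glo Plus, 10 min) after a 60 min room-temperature coupled reaction. GAPDH at 100nM final supplies 1,3-BPG to PGK. Buffer: 100mM TEA pH 7.6, 5mM MgCl2, 0.01% Tween-20. Wells lacking PGK served as controls.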

Experiment [13] deals with phosphoglycerate mutase (Leishmania major) (UniProt Q4Q090). Nature of the experiment: qHTS Validation Assay to Find Inhibitors of Phosphoglycerate Mutase (AID 504548). Note: series mostly up to about 58 µM; % is set by controls: 0 for no effect and ±100 for the full control effect. Conditions: Potency: inhibition qHTS. An outline of the steps: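 Luminescent end-point read-out via Kinase-GloPlus after a 10-minute development. Reaction: 1.25nM Leishmania major PGAM with substrate and compound, 45 minutes at room temperature in TEA buffer (pH 7.6) with MgCl2 and Tween-20.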

Experiment [14] has as its target Ubiquitin carboxyl-terminal hydrolase 1 (Homo sapiens) (UniProt O94782). Nature of the experiment: Inhibitors of USP1/UAF1: Pilot qHTS (AID 504865).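 Note: rhodamine fluorescence freed from ubiquitin-rhodamine substrate followed over time; top concentration of the series differs between compounds; % is set by controls: 0 for no effect and ±100 for the full control effect; nearly all actives have a fitted effect of over 35% in size.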 An outline of the steps: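 USP1/UAF1 complex at 1 nM preincubated 15 min at room temperature with compound, then Ub-Rho substrate added at 150 nM final. Fluorescence (480/540 nm) read kinetically in 50 mM HEPES pH 7.8, 0.5 mM EDTA, 1 mM TCEP, 0.1 mg/ml BSA, 0.01% Tween-20.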

Experiment [15] in a line: qHTS for Inhibitors of ATXN expression: Validation of Cytotoxic Assay (AID 588349). Note: % is set by controls: 0 for no effect and ±100 for the full control effect. A digest of the protocol:
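Cytotoxicity counter-screen: ATP-based luminescent viability (CellTiter Glo) after 72 hr exposure of HEK293 cells to a compound titration at 37 degrees C.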

A short description of experiment [16]: qHTS for Inhibitors of ATXN expression: Validation (AID 588378). Note: series mostly up to about 57 µM; % is set by controls: 0 for no effect and ±100 for the full control effect; nearly all actives have a fitted effect of over 75% in size. An outline of the steps: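 HEK293 cells carrying ATXN2-firefly luciferase reporter, treated with compound 24 h at 37 °C. Viability read first by CellTiter-Fluor (405/525 nm), then reporter expression by Bright-Glo luminescence; controls were a known ATXN2 expression inhibitor and a luciferase inhibitor.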

In experiment [17] the target is ATPase family AAA domain-containing protein 5 (Homo sapiens) (UniProt Q96QE3). In words: Validation screen for small molecules that inhibit ELG1-dependent DNA repair in human embryonic kidney (HEK293T) cells expressing luciferase-tagged ELG1 (AID 493107).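 Note: series mostly up to about 46 µM; % is set by controls: 0 for no effect and ±100 for the full control effect; inhibitors lower the ELG1-luciferase luminescence signal; nearly all actives have a fitted effect of over 70% in size.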 A digest of the protocol:
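Luciferase read-out, ONE-Glo, 30 min at room temperature, follows 16 h co-exposure at 37 C of compound and the DNA-damaging agent 5-fluorouridine. Cells: HEK293T with ELG1-luciferase fusion, 2,000 per well, DMSO as vehicle.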

Experiment [18] can be described thus: Nrf2 qHTS screen for inhibitors: Validation (AID 493153; active = well fitted inhibition curve with a large enough effect in the main read-out, with a control signal flat, not every such curve was filed as active; note: potency is the fitted concentration of half-maximal effect). The following applies: Potency: luciferase luminescence; viability change: measured here: cytotoxicity max response. A digest of the protocol: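 Concentration-response on A549 ARE_Fluc reporter cells exposed 18-24 h at 37 C, 5% CO2. Cytotoxicity read first by CellTiter-Fluor fluorescence (Ex 405/Em 525), then Nrf2 inhibition by BugLite luminescence after 15 min.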

Sequence of phosphoglycerate mutase (Leishmania major) (Q4Q090 1-553): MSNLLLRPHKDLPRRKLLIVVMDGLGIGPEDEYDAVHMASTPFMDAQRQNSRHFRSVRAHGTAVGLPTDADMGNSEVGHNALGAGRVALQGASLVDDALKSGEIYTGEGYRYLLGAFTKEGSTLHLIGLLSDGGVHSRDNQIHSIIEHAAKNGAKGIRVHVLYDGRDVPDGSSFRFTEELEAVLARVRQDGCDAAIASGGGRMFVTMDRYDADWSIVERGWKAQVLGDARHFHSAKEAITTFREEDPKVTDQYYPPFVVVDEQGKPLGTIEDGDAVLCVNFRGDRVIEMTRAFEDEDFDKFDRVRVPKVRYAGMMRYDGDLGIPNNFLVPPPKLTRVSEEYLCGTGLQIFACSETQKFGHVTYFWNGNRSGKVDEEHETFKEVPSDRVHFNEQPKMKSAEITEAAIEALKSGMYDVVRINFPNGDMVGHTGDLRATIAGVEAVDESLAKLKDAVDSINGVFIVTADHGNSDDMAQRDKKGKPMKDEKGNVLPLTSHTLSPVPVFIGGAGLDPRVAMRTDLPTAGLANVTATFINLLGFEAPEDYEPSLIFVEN
Sequence of Galactokinase (Homo sapiens) (P51570 whole entry, looked up): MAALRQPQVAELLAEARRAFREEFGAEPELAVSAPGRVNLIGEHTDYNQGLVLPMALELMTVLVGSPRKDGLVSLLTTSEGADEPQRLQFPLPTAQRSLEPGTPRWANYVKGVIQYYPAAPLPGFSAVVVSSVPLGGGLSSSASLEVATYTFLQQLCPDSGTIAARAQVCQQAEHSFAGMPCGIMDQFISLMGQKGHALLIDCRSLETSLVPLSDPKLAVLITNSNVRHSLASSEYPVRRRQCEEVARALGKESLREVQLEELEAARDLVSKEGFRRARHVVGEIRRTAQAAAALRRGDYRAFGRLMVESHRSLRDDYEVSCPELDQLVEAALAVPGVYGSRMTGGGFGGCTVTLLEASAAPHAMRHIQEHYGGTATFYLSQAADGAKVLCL
Sequence of Phosphoglycerate kinase, glycosomal (Trypanosoma brucei brucei) (P07378 whole entry, looked up): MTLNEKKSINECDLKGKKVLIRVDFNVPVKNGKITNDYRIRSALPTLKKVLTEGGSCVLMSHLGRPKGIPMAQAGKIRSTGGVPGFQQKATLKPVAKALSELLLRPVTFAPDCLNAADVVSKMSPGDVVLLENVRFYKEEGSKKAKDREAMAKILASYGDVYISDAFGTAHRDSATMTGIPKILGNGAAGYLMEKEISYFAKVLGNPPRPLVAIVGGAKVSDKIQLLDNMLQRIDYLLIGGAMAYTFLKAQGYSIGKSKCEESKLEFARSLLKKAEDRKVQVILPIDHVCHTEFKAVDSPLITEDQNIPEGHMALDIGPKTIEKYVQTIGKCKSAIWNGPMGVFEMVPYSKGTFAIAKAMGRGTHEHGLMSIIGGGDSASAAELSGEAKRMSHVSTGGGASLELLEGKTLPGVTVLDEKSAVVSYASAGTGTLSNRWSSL
Sequence of ATPase family AAA domain-containing protein 5 (Homo sapiens) (Q96QE3 whole entry, looked up, the tested form may be a part): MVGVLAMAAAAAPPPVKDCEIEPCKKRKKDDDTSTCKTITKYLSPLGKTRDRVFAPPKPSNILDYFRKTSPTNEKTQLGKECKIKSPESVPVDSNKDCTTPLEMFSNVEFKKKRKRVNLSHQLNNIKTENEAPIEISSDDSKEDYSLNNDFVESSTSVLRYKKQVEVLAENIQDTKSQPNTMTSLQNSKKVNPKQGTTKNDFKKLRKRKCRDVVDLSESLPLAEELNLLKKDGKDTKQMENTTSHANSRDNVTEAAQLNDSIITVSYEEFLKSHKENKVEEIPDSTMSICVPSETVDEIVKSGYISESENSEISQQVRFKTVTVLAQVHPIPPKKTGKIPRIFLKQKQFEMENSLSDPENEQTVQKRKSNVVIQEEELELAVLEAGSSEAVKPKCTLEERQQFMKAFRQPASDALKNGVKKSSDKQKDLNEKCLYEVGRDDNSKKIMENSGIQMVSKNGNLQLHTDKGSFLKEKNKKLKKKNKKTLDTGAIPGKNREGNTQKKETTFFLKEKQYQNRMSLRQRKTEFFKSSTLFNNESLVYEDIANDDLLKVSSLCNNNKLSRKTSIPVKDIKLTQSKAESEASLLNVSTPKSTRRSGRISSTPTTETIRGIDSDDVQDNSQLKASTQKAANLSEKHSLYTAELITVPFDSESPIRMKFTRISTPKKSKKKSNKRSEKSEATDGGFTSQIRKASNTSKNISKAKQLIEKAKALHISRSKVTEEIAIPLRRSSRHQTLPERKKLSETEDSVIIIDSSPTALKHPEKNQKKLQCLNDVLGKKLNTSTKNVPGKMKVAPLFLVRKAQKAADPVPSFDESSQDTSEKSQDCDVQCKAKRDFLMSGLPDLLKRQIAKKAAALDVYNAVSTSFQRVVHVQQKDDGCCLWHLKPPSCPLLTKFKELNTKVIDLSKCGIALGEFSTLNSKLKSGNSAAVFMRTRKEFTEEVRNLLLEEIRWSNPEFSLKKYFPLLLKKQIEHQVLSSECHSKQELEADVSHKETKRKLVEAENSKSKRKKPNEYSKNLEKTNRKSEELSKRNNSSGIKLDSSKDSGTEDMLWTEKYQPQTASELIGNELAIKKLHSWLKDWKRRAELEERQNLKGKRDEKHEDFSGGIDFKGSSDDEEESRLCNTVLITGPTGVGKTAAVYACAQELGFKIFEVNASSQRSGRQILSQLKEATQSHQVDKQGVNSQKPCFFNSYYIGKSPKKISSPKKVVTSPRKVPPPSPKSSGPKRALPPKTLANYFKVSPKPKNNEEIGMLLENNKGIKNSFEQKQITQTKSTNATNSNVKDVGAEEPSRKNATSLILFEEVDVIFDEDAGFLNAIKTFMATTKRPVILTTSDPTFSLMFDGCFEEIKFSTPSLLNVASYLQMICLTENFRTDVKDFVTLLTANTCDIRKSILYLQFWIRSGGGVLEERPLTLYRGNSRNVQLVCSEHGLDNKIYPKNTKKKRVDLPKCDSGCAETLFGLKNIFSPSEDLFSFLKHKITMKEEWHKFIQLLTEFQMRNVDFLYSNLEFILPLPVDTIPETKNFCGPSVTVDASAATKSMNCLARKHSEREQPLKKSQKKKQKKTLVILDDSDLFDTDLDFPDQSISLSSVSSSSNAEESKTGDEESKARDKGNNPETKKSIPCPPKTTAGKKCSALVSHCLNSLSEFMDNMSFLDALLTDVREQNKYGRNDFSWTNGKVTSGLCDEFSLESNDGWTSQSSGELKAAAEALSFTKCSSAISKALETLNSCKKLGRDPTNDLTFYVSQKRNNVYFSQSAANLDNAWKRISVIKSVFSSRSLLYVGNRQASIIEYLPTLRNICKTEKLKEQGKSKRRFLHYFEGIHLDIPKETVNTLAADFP
Sequence of D(1A) dopamine receptor (Homo sapiens) (P21728 whole entry, looked up): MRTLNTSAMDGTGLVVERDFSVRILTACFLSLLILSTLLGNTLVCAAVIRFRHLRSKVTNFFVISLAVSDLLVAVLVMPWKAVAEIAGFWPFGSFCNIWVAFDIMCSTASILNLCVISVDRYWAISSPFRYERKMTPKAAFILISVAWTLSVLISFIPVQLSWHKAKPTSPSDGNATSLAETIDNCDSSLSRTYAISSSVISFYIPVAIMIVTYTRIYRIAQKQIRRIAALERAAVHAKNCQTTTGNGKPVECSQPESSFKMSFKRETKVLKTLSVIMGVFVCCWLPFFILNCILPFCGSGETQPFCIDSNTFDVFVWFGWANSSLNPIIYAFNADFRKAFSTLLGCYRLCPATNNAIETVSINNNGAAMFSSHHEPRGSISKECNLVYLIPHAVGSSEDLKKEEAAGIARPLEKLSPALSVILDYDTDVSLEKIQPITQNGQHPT
Sequence of Ubiquitin carboxyl-terminal hydrolase 1 (Homo sapiens) (O94782 whole entry, looked up): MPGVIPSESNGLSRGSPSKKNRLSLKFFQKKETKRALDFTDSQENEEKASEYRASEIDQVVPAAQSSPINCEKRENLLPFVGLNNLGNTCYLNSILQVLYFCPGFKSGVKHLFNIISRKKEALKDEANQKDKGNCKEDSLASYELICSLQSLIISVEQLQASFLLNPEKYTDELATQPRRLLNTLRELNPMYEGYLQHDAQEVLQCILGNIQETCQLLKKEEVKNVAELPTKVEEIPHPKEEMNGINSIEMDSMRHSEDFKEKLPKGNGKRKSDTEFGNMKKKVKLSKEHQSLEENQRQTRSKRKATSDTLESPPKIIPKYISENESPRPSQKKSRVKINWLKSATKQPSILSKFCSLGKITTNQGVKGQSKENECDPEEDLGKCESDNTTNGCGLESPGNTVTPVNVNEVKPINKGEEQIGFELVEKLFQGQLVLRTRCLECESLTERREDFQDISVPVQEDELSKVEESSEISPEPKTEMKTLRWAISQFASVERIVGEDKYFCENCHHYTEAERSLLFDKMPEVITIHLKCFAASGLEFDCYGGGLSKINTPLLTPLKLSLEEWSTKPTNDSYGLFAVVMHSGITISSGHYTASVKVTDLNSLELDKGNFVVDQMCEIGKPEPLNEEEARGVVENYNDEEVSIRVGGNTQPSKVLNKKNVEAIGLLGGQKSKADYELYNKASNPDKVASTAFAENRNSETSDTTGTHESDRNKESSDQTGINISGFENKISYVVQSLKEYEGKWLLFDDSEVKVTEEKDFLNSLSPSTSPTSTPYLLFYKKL
Sequence of Thyrotropin-releasing hormone receptor (Homo sapiens) (P34981 whole entry, looked up): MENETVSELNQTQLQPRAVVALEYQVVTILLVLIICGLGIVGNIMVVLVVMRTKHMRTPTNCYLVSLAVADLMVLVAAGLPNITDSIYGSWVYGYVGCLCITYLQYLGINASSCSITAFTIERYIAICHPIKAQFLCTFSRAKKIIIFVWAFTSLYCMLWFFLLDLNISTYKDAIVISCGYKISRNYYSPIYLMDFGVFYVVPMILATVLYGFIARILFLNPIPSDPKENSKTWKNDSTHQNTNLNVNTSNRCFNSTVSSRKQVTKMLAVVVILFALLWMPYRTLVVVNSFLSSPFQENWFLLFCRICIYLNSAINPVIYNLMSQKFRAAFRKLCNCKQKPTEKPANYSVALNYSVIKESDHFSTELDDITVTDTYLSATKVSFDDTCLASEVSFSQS
Sequence of Peptidyl-prolyl cis-trans isomerase NIMA-interacting 1 (Homo sapiens) (Q13526 whole entry, looked up): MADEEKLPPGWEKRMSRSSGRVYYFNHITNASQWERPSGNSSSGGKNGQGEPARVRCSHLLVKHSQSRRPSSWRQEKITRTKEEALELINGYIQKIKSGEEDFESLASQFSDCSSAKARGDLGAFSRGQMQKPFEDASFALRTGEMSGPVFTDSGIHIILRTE

On to `O=c1[nH]c2cc(Cl)ccc2c(O)c1-c1ccc(Oc2ccccc2)cc1`, for which the outcome in experiment [1], in [2] and in experiment [8] was inactive. In addition, the Potency entry in experiment [3], in experiment [4], in experiment [5], in experiment [6], in experiment [9] and in [10] was “inactive” in each case. Also, the Potency entry in experiment [11], in [12], in experiment [13], in experiment [14], in experiment [15] and in experiment [16] was “inactive” in each case. Moreover, the activation in [7] was 0.5% (inactive).

Take `COC(=O)C1=C(C)NC(C)=C([N+](=O)[O-])C1c1ccccc1C(F)(F)F` (stereo unspecified): the result in experiment [1], in experiment [2] and in experiment [8] was inactive. Also, the Potency result in [3], in [4], in [5], in experiment [17], in experiment [18] and in [9] was “inactive” each time. The Potency result in [10], in [11], in [12], in [13], in experiment [15] and in [16] was “inactive” each time. Also, in experiment [7], the activation is -3.94% (inactive). The viability change in [18] is -10.2%.

Consider `O=C(O)C1CN(CCCP(=O)(O)O)CCN1` (stereo unspecified), for which the result in [1], in [2] and in experiment [8] was inactive. Moreover, the Potency result in experiment [3], in experiment [4], in experiment [5], in [17], in experiment [18] and in [9] was “inactive” throughout. For the same compound, the Potency result in experiment [10], in experiment [12], in experiment [13], in experiment [14], in [15] and in experiment [16] was “inactive” each time. For the same compound, the viability change in experiment [18] was determined as 8.53%.

As for `NC1(C(=O)O)CCCCC1`, the result in experiment [1], in [2] and in experiment [8] was inactive. For the same compound, the Potency result in [3], in experiment [4], in [5], in [17], in [18] and in experiment [9] was “inactive” in each case. Moreover, the Potency result in experiment [10], in [11], in [12], in experiment [13], in experiment [14] and in experiment [15] was “inactive” throughout. Further, in [16], the Potency entry was “inactive”. For the same compound, the activation in experiment [7] is 0.5% (inactive). In addition, the viability change in [18] is -4.89%.

Consider `CCN(CC)CCCCCCCCOC(=O)c1cc(OC)c(OC)c(OC)c1`, for which the result in experiment [1], in [2] and in experiment [8] was inactive. Moreover, the Potency result in experiment [3], in experiment [4], in experiment [5], in experiment [17], in experiment [18] and in [9] was “inactive” in each case. For the same compound, the Potency result in [10], in experiment [11], in experiment [12], in [13], in [14] and in experiment [16] was “inactive” each time. In addition, the viability change in experiment [18] was determined as 6.3%.

As to `CCCCC[C@H](CC(=O)NO)C(=O)N[C@H](C(=O)N1CCC[C@H]1CO)C(C)C`, the outcome in [1], in experiment [2] and in experiment [8] was inactive. For the same compound, the Potency result in experiment [3], in [4], in [5], in [9], in experiment [10] and in [11] was “inactive” throughout. Also, the Potency entry in experiment [12], in experiment [13] and in experiment [14] was “inactive” in each case. For the same compound, the activation in experiment [7] was -2.88% (inactive). In addition, the Potency in experiment [18] was 16.4 µM (active). The viability change in [18] worked out at 2.77%.

Turning to `NC1C=CC=C(C(=O)O)C1` (stereo unspecified), the result in experiment [1], in [2] and in experiment [8] was inactive. The Potency entry in [3], in experiment [4], in experiment [5], in experiment [17], in [18] and in experiment [9] was “inactive” throughout. For the same compound, the Potency result in experiment [10], in experiment [11], in experiment [12], in experiment [13], in experiment [14] and in [15] was “inactive” throughout. Besides, in experiment [16], the Potency entry was “inactive”. The activation in experiment [7] was -0.125% (inactive). Further, the viability change in experiment [18] turned out to be 17.7%.
